An excerpt weighted towards active compounds, which were near 3.4% of everything screened.
RE007 growth inh: qHTS Assay for Inhibitors of the HIV-1 protein Vpr; S. pombe RE007 Vpr strain, BacTiter-Glo ATP luminescence, 24 h; Potency, µM (top dose mostly 92.2 µM), actives largely listed as inhibitors; AID 651644, 2012; 360,000 compounds, 0.21% hits; active = well fitted falling curve with a large enough effect; inconclusive = small, poorly fitted or top-dose-only effect; inactive = no such curve, though single readings can be large or run the other way; note: nearly all actives have a fitted effect of over 50% in size
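Fission yeast strain RE007, carrying one chromosomally integrated HIV-1 vpr copy, was seeded at OD 0.01 in PMG+AL medium with 23 nL pinned compound. After 24 h at 30 °C and 99% humidity, viability was read by BacTiter-Glo luminescence.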
AmpC inh detg: qHTS Inhibitors of AmpC Beta-Lactamase (assay with detergent). Potency, µM (top dose mostly 114 µM), hits mostly inhibitors. 370,000 compounds, 0.041% hits. AmpC hydrolysis of nitrocefin, absorbance 480 nm, 0.01% Triton. AID 485294, 2010. P00811; note: nearly all actives have a fitted effect of over 25% in size
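20 mM phosphate pH 7.0 + 0.01% (detergent screen) or 0.0001% Triton X-100; 5.3 nM AmpC reagent; cpd preinc 15 min RT; nitrocefin (800 uM stock) to start; A480 q20 s × 4 min; Activity was normalised to no-enzyme and no-compound control wells.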
Giardia FBPA inh-1: qHTS Assay for Inhibitors of Fructose-1,6-bisphosphate Aldolase from Giardia Lamblia; Potency, µM (titrated, usually from 59.6 µM), actives largely listed as inhibitors; 290,000 compounds, 0.71% hits; purified Giardia FBPA; note: nearly all actives have a fitted effect of over 55% in size
Target sequence (A8B2U2 whole entry, looked up): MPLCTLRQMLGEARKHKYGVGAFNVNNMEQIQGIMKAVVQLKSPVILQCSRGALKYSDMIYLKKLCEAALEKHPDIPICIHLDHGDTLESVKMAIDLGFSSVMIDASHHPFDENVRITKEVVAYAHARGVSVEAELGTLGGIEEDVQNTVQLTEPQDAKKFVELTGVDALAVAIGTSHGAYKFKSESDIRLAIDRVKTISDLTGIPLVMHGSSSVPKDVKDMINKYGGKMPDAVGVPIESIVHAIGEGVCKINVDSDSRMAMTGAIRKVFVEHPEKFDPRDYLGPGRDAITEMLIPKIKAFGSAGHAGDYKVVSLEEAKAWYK
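Giardia FBPA (40 nM reagent) was preincubated 10 min at RT with compound (up to 57.5 uM final), then substrate plus GAPDH/TPI/NAD/arsenate coupling system with diaphorase/resazurin was added; resorufin fluorescence (525/598 nm) was read after 20 min.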
AmpC inh no detg: qHTS Inhibitors of AmpC Beta-Lactamase (assay without detergent). P00811. AmpC nitrocefin hydrolysis, absorbance 480 nm, 0.0001% Triton. AID 485341, 2010. Potency, µM (series often up to 57.1 µM), hits mostly inhibitors. 330,000 compounds, 0.52% hits; note: nearly all actives have a fitted effect of over 20% in size
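AmpC (5.3 nM in the dispensed reagent) in 20 mM phosphate pH 7.0 with 0.01% (detergent screen) or 0.0001% Triton X-100 was preincubated with compounds for 15 min at room temperature. Nitrocefin was then added from an 800 uM solution, and hydrolysis was followed at 480 nm.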
Sm TGR inh: qHTS Assay for the Inhibitors of Schistosoma Mansoni Peroxiredoxins; Potency, µM (titrated, usually from 114 µM), hits mostly inhibitors; purified TGR, DTNB reduction, TNB absorbance 405 nm; Schistosoma mansoni thioredoxin glutathione reductase (TGR), Q962Y6; 360,000 compounds, 3% hits; note: nearly all actives have a fitted effect of over 60% in size
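First, TGR (20 nM dispensed) and NADPH were mixed with compound. Second, a 15 min room-temperature incubation followed. Third, further NADPH and then DTNB were added to start the reaction. Finally, TNB absorbance was monitored kinetically.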
Giardia growth: qHTS Assay for Inhibitors of Fructose-1,6-bisphosphate Aldolase from Giardia Lamblia: Giardia lamblia growth inhibition; shares compounds with Giardia FBPA inh-1; Giardia lamblia trophozoite growth inhibition; Potency, µM (doses to about 57.5 µM), most hits filed as inhibitors; 1,500 compounds, 5% hits; AID 2785, 2010;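 note: trophozoites exposed to compound for 48 h at 37 °C; nearly all actives have a fitted effect of over 70% in size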
Mammal cell tox: qHTS Assay for Inhibitors of Fructose-1,6-bisphosphate Aldolase from Giardia Lamblia: Mammalian cellular toxicity; shares compounds with Giardia FBPA inh-1; mammalian cell viability counter-screen, qHTS; Potency, µM (series often up to 57.5 µM), actives largely listed as inhibitors; 1,500 compounds, 4% hits;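 note: Chinese hamster ovary cells used as mammalian cytotoxicity surrogate; viability measured as cellular ATP by luminescence; compound exposure lasted 48 h before reading; nearly all actives have a fitted effect of over 60% in size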
Giardia FBPA inh-2: qHTS Assay for Inhibitors of Fructose-1,6-bisphosphate Aldolase from Giardia Lamblia: Primary screen confirmation. shares compounds with Giardia FBPA inh-1. purified Giardia aldolase enzyme activity, qHTS. Potency, µM (titrated, usually from 57.5 µM), most hits filed as inhibitors. 1,500 compounds, 5% hits. AID 2787, 2010; note: nearly all actives have a fitted effect of over 45% in size
Rabbit FBPA inh: qHTS Assay for Inhibitors of Fructose-1,6-bisphosphate Aldolase from Giardia Lamblia: Rabbit FBPA Selectivity; shares compounds with Giardia FBPA inh-1; 1,500 compounds, 4% hits; AID 2794, 2010; Rabbit muscle FBPA enzyme inhibition, selectivity counter-screen; Potency, µM (top dose mostly 57.5 µM), hits mostly inhibitors; note: nearly all actives have a fitted effect of over 60% in size
GAPDH coupling: qHTS Assay for Inhibitors of Fructose-1,6-bisphosphate Aldolase from Giardia Lamblia: Coupling assay counterscreen confirmation. AID 2795, 2010. Potency, µM (titrated, usually from 57.5 µM), actives largely listed as inhibitors. 1,500 compounds, 6% hits. shares compounds with Giardia FBPA inh-1. GAPDH coupling enzyme counterscreen, biochemical, qHTS; note: nearly all actives have a fitted effect of over 55% in size
A number is an active result; i = inactive; ? = inconclusive; nt = no result given; [ ] = another dose, or the depositor's remark. Unless noted, calls come from the whole dose curve; as a rule, active = well fitted curve in the direction sought with a large enough effect; inconclusive = small, poorly fitted or top-dose-only effect, or another doubt; inactive = no such curve, though single readings can be large; an effect the other way counts as inactive or inconclusive.

SMILES | RE007 growth inh | AmpC inh detg | Giardia FBPA inh-1 | AmpC inh no detg | Sm TGR inh | Giardia growth | Mammal cell tox | Giardia FBPA inh-2 | Rabbit FBPA inh | GAPDH coupling
C=CCn1c(O)c(/C=N/NC(=O)CCCC)c(=O)[nH]c1=S | i | i | 7.1µM | i | i | i[10.4 µM] | i | i | i | i
COc1ccccc1NC(=O)Cn1nnc(-c2ccccc2NC(=O)c2cnccn2)n1 | i | i | i | i | i | nt | nt | nt | nt | nt
Cc1nnc(SCC2=C(C(=O)O)N3C(=O)C(NC(=O)Cn4ncc(Cl)c4C)C3SC2)s1 (centres undefined) | i | i | 20µM | i | 3.2µM | i | i | i | i | i
Cc1ccc(C(=O)CC2(O)C(=O)N(CN3CCOCC3)c3ccccc32)cc1 (centres undefined) | i | i | i | i | i | nt | nt | nt | nt | nt
Cc1c(CCO)c(=O)n2c([nH]c3ccccc32)c1C#N | i | i | 25µM | i | i | i | i | i | i | i
CCCc1nc2ccccc2n2c(-c3ccccc3)c3c(=O)n(C)c(=O)n(C)c3c12 | nt | i | nt | nt | i | nt | nt | nt | nt | nt
COc1ccc(Br)cc1CN1CCN(C(=O)c2ccco2)CC1 | i | i | 28µM | i | i | ? | i | i | i | i
O=c1cc(CSc2nnc(-c3cccs3)n2Cc2ccccc2)nc2sc3ccccc3n12 | i | i | i | i | i | nt | nt | nt | nt | nt
CCOC(=O)C1CCCN(CC(=O)c2ccc(F)cc2)C1 (centres undefined) | i | i | 16µM | i | 18µM | i | i | i | i | i
Cc1ccccc1NC(=O)CN1CCN(C)CC1 | i | i | 25µM | i | i | i | i | i | i | i
Cc1ccc(O)c(CN(C)Cc2cc(C)ccc2O)c1 | i | nt | nt | nt | nt | nt | nt | nt | nt | nt
C=CCNC(=S)NS(=O)(=O)c1cccs1 | i | ? | 5.6µM | i | i | i | i | i | i | i
O=C(CSc1nc2ncccc2[nH]1)Nc1c(F)cc(F)cc1Br | i | i | 25µM | i | i | i | i | i | i | i
COc1ccc(NC(=O)C[C@H]2C(=O)N(Cc3ccccc3)C[C@@H]2Cc2ccccc2)cc1 | i | nt | nt | nt | nt | nt | nt | nt | nt | nt
Cn1c(=O)c2c(nc(NN=C3CCCC3)n2C)n(C)c1=O | i | i | 16µM | i | ? | i | i | i | i | i
Cc1ccc(C)c(N2CCN(Cc3csc(C)c3C)CC2)c1 | nt | i | nt | nt | i | nt | nt | nt | nt | nt
CCN(C(=O)c1cc(S(=O)(=O)N2CCOCC2)cn1C)c1cccc(C)c1 | i | i | 13µM | i | i | i | i | i | i | i
CCN1CCN(C(=S)c2ccc(O)cc2)CC1 | i | i | 8.9µM | i | i | i | i | i | i | i
Cc1ccc(C)c(N2CCN(C(=O)c3cc(C)nc4c3c(C)nn4-c3cccc(F)c3)CC2)c1 | nt | i | nt | nt | i | nt | nt | nt | nt | nt
Oc1ccc(C(=S)N2CCN(Cc3ccccc3)CC2)cc1 | i | i | 18µM | i | i | i | i | i | i | i
C#CCN1C(=O)C(O)(CC(=O)c2cccc(OC)c2)c2ccccc21 (centres undefined) | i | i | i | i | i | nt | nt | nt | nt | nt

Screening data: PubChem BioAssay, National Center for Advancing Translational Sciences (NCATS)
